High-throughput results: PubChem BioAssay, National Center for Advancing Translational Sciences (NCATS)
Shiga toxin inh: inhibitors of Shiga toxin in Vero cells; Vero cells, Shiga toxin protein synthesis inhibition reporter; inhibition, % at 38.7 µM; 9.2% of 290,000 active; in the data active = inhibition mostly above about 28%, no sharp cut-off; inactive = mostly below about 43%; note: 0% is about no effect
SARS PLP yeast: inhibitors of SARS-CoV papain-like protease in yeast; S. cerevisiae expressing SARS-CoV PLpro, growth rescue; Potency, µM (series often up to 32.9 µM), without a hit: at the top dose activity, positive = growth rescue, usual class: activators; 0.19% of 330,000 active; AID 485353; note: potency is the fitted concentration of half-maximal effect; 0% is about no effect; nearly all actives have a fitted effect of over 55% in size
NS1 function inh: inhibitors of influenza NS1 protein function; Potency, µM (series often up to 46.1 µM), for inactives: at the highest dose activity, positive = more growth; 0.4% of 270,000 active; AID 2326; note: potency is the fitted concentration of half-maximal effect; actives are rising curves; nearly all actives have a fitted effect of over 50% in size
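In this qHTS, NS1 from influenza A is expressed in budding yeast, where it slows growth. Cells are switched from glucose to 2% galactose medium (pH 6.0, -URA), treated with compound, and growth recovery is read at OD600.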
Cycloheximide cs: counter-screen for Shiga toxin inhibitors: cycloheximide protein synthesis inhibition; cell reporter, cycloheximide protein synthesis inhibition counterscreen; max response, %; 12% of 300,000 active; in the data active = max response mostly above about 13%, no sharp cut-off; inactive = mostly below about 14%; note: read at 38.3 µM for the half of the compounds with a filed dose; 0% is about no effect
Pf growth 48h: inhibits P. falciparum growth in the first generation, 48 h. 5.9% of 310,000 active. Potency, µM (titrated, usually from 28.7 µM), for inactives: at the highest dose activity change, negative = inhibition, hits mostly inhibitors. AID 504832. P. falciparum luciferase growth in erythrocytes, 48 h; active = well fitted inhibition curve with a large enough effect; inconclusive = small, poorly fitted or top-dose-only effect, or another doubt; inactive = no such curve, though single readings can be large or run the other way; note: potency is the fitted concentration of half-maximal effect; % is set by controls: 0 for no effect and ±100 for the full control effect
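Parasite viability was followed by luminescence of a genomically integrated firefly luciferase. Cultures held 0.1% parasitemia at 2% hematocrit (final), incubated under 5% CO2 at 37 C.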
Pf growth 96h: inhibits malaria parasite growth, 96 h. 6.9% of 320,000 active. P. falciparum luciferase reporter growth, 96 h. Potency, µM (doses to about 28.7 µM), inactives show at the highest dose activity change, negative = inhibition, most hits filed as inhibitors; active = well fitted inhibition curve with a large enough effect; inconclusive = small, poorly fitted or top-dose-only effect, or another doubt; inactive = no such curve, though single readings can be large or run the other way; note: potency is the fitted concentration of half-maximal effect; % is set by controls: 0 for no effect and ±100 for the full control effect
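Infected RBCs, 2% Hct / 0.05% parasitemia final; luciferase-reporter P. falciparum; cpd 96 h, 37 C, 5% CO2; luciferase detection reagent; luminescence.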
The depositor's hits bear a star; i = inactive; ? = inconclusive; nt = no result shown. Sampled rows, rich in hits. Any-hit rate of the full collection: about 21%. Unless noted, calls come from the whole dose curve.

SMILES | Shiga toxin inh | SARS PLP yeast | NS1 function inh | Cycloheximide cs | Pf growth 48h | Pf growth 96h
Oc1ccc(COC2CCN(Cc3ccccc3)C2)c2cccnc12 (stereo unspecified) | nt | 2% | nt | nt | 8.3µM* | 12µM*
Cc1ccc(Cn2ncc(Cl)c(Cl)c2=O)cc1 | 38 | -21% | -28% | 11 | -2% | ?
O=C(OCC(=O)c1c[nH]c2ccccc12)C1=COCCO1 | 74* | 0% | -6% | 37* | -18% | 56%
NNC(=O)c1cc(-c2ccccc2)sc1N | 36 | -3% | 14% | 36* | 9.3µM* | ?
COc1ccccc1N1CCN(C(c2ccc(Cl)cc2)c2nnnn2C(C)(C)C)CC1 (stereo unspecified) | -14 | -1% | ? | -3 | 6.6µM* | ?
NS(=O)(=O)c1ccc(CCNC(=O)C(=O)c2cn(CC(=O)N3CCOCC3)c3ccccc23)cc1 | -6 | 9% | 12% | 1 | 9% | -20%
CCOC(=O)/C(=N\Nc1ccc(Cl)cc1)Sc1nnc(-c2ccc(OC)cc2)n1C | 12 | -32% | -15% | -1 | 2% | ?
Oc1ccc(-c2cn3ccccc3n2)cc1O | -4 | 0% | 9% | 3 | nt | 35%
CC(C)(C)c1nnc(SCC(=O)Nc2ccc(N3CCCCC3)cc2)n1N | nt | -3% | nt | nt | 139% | 172%
Cc1cc(C)c(S(=O)(=O)N2CCN(C(=O)C3CCCO3)CC2)c(C)c1 (stereo unspecified) | nt | -3% | nt | nt | -4% | 3%
CN(Cc1ccccc1)C(=O)Cn1c(=O)c2cccn2c2cccnc21 | -7 | 6% | -10% | -3 | 0% | ?
CC(C)C(C)(C#N)NC(=O)CSc1nc(C2CCCCC2)n(-c2ccccc2)n1 (stereo unspecified) | -3 | 3% | -12% | 1 | ? | ?
COC(=O)C1CCN(C(=O)/C=C/c2ccccc2)CC1 | 41* | 13% | 4% | 18 | 253% | ?
Cc1ccc(-c2nc3ccccn3c2NCc2ccc3c(c2)OCO3)cc1 | 54* | -22% | -122% | 45* | 95% | 79%
CCCc1cc(NCCCCO)n2c(nc3ccccc32)c1C#N | -4 | 6% | -7% | 13 | 9.3µM* | 3.3µM*
Cc1c(C(=O)Nc2cccc(S(=O)(=O)N3CCOCC3)c2)oc2ccc(Br)cc12 | nt | 1% | nt | nt | nt | nt
O=C(C1CCN(S(=O)(=O)N2CCOCC2)CC1)N1CCN(c2ccccc2)CC1 | 11 | -6% | -2% | -3 | 16% | -29%
NNC(=O)c1sc(-c2ccccc2)cc1N | 50* | 1% | nt | 19* | ? | 16%
O=C(O)c1cc(NCc2cccs2)ccc1N1CCOCC1 | -7 | -1% | -6% | -4 | 18% | -17%
Cc1ccc(-n2nc3ccc(NC(=O)c4ccc5c(c4)OCO5)cc3n2)cc1 | 9 | 5% | 11% | -3 | 49% | 82%
CCc1nc2cc(Cl)c(Cl)cc2nc1CC | -16 | -1% | -2% | -2 | 4% | 4%
Cc1ccc(CNC(=O)c2ccc(Br)o2)cc1 | 75 | -25% | -67% | 20* | 40% | 17%
CCn1cc(C(=O)O)c(=O)c2cc(F)c(N3CCN(C(=S)NC(=O)c4ccccc4Cl)CC3)cc21 | 6 | 2% | 5% | -3 | 5.2µM* | ?
Cc1oc2c(c1C(=O)NCc1cccnc1)C(=O)c1ccccc1C2=O | 9 | -3% | 2% | 3 | ? | 0.15µM*
CC(=O)c1sc(NC(=O)c2cc(=O)c3ccccc3o2)nc1C | 60* | 0% | nt | 36* | i | 107%
SMILES | Shiga toxin inh | SARS PLP yeast | NS1 function inh | Cycloheximide cs | Pf growth 48h | Pf growth 96h
CC1CCCCN1CCNC(=O)c1ccc2c(=O)n(Cc3ccc(Cl)cc3)c(=S)[nH]c2c1 (stereo unspecified) | -3 | 1% | 27% | 1 | 3.7µM* | 8%
COc1ccc(C2=NN(CC(=O)Nc3cc(C)ccc3C)C(=O)CC2)cc1 | -2 | 1% | -4% | -3 | -10% | ?
CCN1CCN(Cc2ccc(NC(=O)c3cc(NC(=O)c4cc5cccc(OC)c5o4)cc(OC)c3)cc2C(F)(F)F)CC1 | -25 | 0% | -35% | -8 | 0.83µM* | 0.29µM*
Cc1ccc(C2=NN(CCC(=O)NC3CCCC3)C(=O)CC2)cc1 | -2 | 2% | -3% | 13 | 2% | ?
CCC1=NN(C(=O)CCc2ccc3c(c2)OCO3)C(O)(C(F)(F)F)C1 (stereo unspecified) | 5 | 4% | 3% | -1 | 0% | -9%
O=C(NCCOc1ccccc1)C1CCCCC1 | 72* | 10% | nt | 29* | 103% | ?
